# Results taken from PMC5540273 (PLoS ONE, 2017).
# Where “and” joins values, the source holds several entries; their conditions need not be identical. Equal values may be shown once. Read-outs that look alike come from different tables or passages of the source.
# Assays:
# MEK2 = test system: T1, MEK2; settings: concentration: 1 μM, replicates: in singlicate, n = 1
# T1 construct: gene MAP2K2
# MEK3 = test system: T2, MEK3; settings: concentration: 1 μM, replicates: in singlicate, n = 1
# T2 construct: gene MAP2K3
# MEK5 = test system: T3, MEK5; settings: concentration: 1 μM, replicates: in singlicate, n = 1
# T3 construct: gene MAP2K5
# MKNK1 = settings: concentration: 1 μM, replicates: in singlicate, n = 1
# MLCK = test system: T4, MLCK; settings: concentration: 1 μM, replicates: in singlicate, n = 1
# T4 construct: gene MYLK3
# MLK1 = test system: T5, MLK1; settings: concentration: 1 μM, replicates: in singlicate, n = 1
# T5 construct: gene MAP3K9
# MLK3 = settings: concentration: 1 μM, replicates: in singlicate, n = 1
# MKK7 = settings: concentration: 1 μM, replicates: in singlicate, n = 1
# MEK1 = test system: T6, MEK1; settings: concentration: 1 μM, replicates: in singlicate; n = 1
# T6 construct: gene MAP2K1
# MEK4 = test system: T7, MEK4; settings: concentration: 1 μM, replicates: in singlicate; n = 1
# T7 construct: gene MAP2K4
# MEK6 = test system: T8, MEK6; settings: concentration: 1 μM, replicates: in singlicate; n = 1
# T8 construct: gene MAP2K6
# MELK = settings: concentration: 1 μM, replicates: in singlicate; n = 1
# MERTK = settings: concentration: 1 μM, replicates: in singlicate; n = 1
# MET = settings: concentration: 1 μM, replicates: in singlicate; n = 1
# MINK = test system: T9, MINK; settings: concentration: 1 μM, replicates: in singlicate; n = 1
# T9 construct: gene MINK1
# MKNK2 = settings: concentration: 1 μM, replicates: in singlicate; n = 1
# MLK2 = settings: concentration: 1 μM, replicates: in singlicate; n = 1
# MRCKA = settings: concentration: 1 μM, replicates: in singlicate; n = 1
# MRCKB = test system: T10, MRCKB; settings: concentration: 1 μM, replicates: in singlicate; n = 1
# T10 construct: gene CDC42BPB
# MST1R = settings: concentration: 1 μM, replicates: in singlicate; n = 1
# 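Further: KINOMEscan kinase panel screen.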
smiles,measurement,setting,value
NCCNS(=O)(=O)c1ccc(-c2ccnc3[nH]ccc23)cc1 [GSK977617],%Inh,MEK2; 1 µM,52% and 48%
same,%Inh,MEK3; 1 µM,46% and 21%
same,%Inh,MEK5; 1 µM,88% and 70%
same,%Inh,MKNK1; 1 µM,35% and 28%
same,%Inh,MLCK; 1 µM,88% and 77%
same,%Inh,MLK1; 1 µM,21% and 2%
same,%Inh,MLK3; 1 µM,22% and 0%
Cl.Cl.Cl.Fc1ccc(-c2ncn(C3CCNCC3)c2-c2ccnc(Nc3ccccc3)n2)cc1 [SB-238039],%Inh,MEK2; 1 µM,58% and 26%
same,%Inh,MEK3; 1 µM,45% and 44%
same,%Inh,MEK5; 1 µM,47% and 18%
same,%Inh,MKK7; 1 µM,23% and 0%
CC(C)(CN)c1nc(-c2ccc(Cl)c(O)c2)c(-c2ccncc2)[nH]1.O=C(O)C(F)(F)F [SB-477794],%Inh,MKK7; 1 µM,26% and 0%
same,%Inh,MKNK1; 1 µM,9% and 0%
same,%Inh,MLCK; 1 µM,0% and 14%
same,%Inh,MLK1; 1 µM,0% and 7%
same,%Inh,MLK3; 1 µM,0% and 32%
Cc1cccc(Cn2ccn3c(=O)cc(N4CCOCC4)nc23)c1 [GSK2297542],%Inh,MEK1,0%
same,%Inh,MEK2,0%
same,%Inh,MEK3,0%
same,%Inh,MEK4,23%
same,%Inh,MEK5,14%
same,%Inh,MEK6,5%
same,%Inh,MELK,8%
same,%Inh,MERTK,24%
same,%Inh,MET,23%
same,%Inh,MINK,7%
same,%Inh,MKK7,0%
same,%Inh,MKNK1,0%
same,%Inh,MKNK2,3%
same,%Inh,MLCK,0%
same,%Inh,MLK1,18%
same,%Inh,MLK2,0%
same,%Inh,MLK3,18%
same,%Inh,MRCKA,0%
same,%Inh,MRCKB,6%
same,%Inh,MST1R,39%
CN1c2ccc(CNc3ccc(F)cc3)cc2-c2c(cnn2C)S1(=O)=O,%Inh,MEK1,11%
same,%Inh,MEK2,18%
same,%Inh,MEK3,13%
same,%Inh,MEK4,22%
same,%Inh,MEK5,31%
same,%Inh,MEK6,0%
same,%Inh,MELK,0%
same,%Inh,MERTK,0%
same,%Inh,MET,0%
same,%Inh,MINK,26%
same,%Inh,MKK7,0%
same,%Inh,MKNK1,15%
same,%Inh,MKNK2,0%
same,%Inh,MLCK,3%
same,%Inh,MLK1,0%
same,%Inh,MLK2,24%
same,%Inh,MLK3,0%
same,%Inh,MRCKA,0%
same,%Inh,MRCKB,0%
same,%Inh,MST1R,0%
Nc1nc(-c2ccc3c(N)n[nH]c3c2)cc(N2CCCC2)n1 [GSK2227430],%Inh,MEK1,0%
same,%Inh,MEK2,64%
same,%Inh,MEK3,0%
same,%Inh,MEK4,0%
same,%Inh,MEK5,7%
same,%Inh,MEK6,8%
same,%Inh,MELK,0%
same,%Inh,MERTK,8%
same,%Inh,MET,0%
same,%Inh,MINK,10%
same,%Inh,MKK7,0%
same,%Inh,MKNK1,4%
same,%Inh,MKNK2,12%
same,%Inh,MLCK,0%
same,%Inh,MLK1,0%
same,%Inh,MLK2,6%
same,%Inh,MLK3,0%
same,%Inh,MRCKA,6%
same,%Inh,MRCKB,0%
same,%Inh,MST1R,1%
COc1cc(Nc2nccc(N3CCC(NC(=O)c4cccc(NC(C)=O)c4)C3)n2)cc(OC)c1OC (centres unmarked) [GSK1379754],%Inh,MEK1,0%
same,%Inh,MEK2,0%
same,%Inh,MEK3,7%
same,%Inh,MEK4,17%
same,%Inh,MEK5,93.5%
same,%Inh,MEK6,0%
same,%Inh,MELK,19%
same,%Inh,MERTK,30%
same,%Inh,MET,21%
same,%Inh,MINK,27%
same,%Inh,MKK7,32%
same,%Inh,MKNK1,38%
same,%Inh,MKNK2,98.6%
same,%Inh,MLCK,1%
same,%Inh,MLK1,67%
same,%Inh,MLK2,50%
same,%Inh,MLK3,53%
same,%Inh,MRCKA,0%
same,%Inh,MRCKB,0%
same,%Inh,MST1R,20%
O=C(NCCNc1ccnc(Nc2ccc(F)cc2)n1)Nc1ccccc1F [GSK1379880],%Inh,MEK1,0%
same,%Inh,MEK2,0%
same,%Inh,MEK3,0%
same,%Inh,MEK4,26%
same,%Inh,MEK5,30%
same,%Inh,MEK6,0%
same,%Inh,MELK,0%
same,%Inh,MERTK,7%
same,%Inh,MET,0%
same,%Inh,MINK,0%
same,%Inh,MKK7,0%
same,%Inh,MKNK1,0%
same,%Inh,MKNK2,5%
same,%Inh,MLCK,0%
same,%Inh,MLK1,0%
same,%Inh,MLK2,0%
same,%Inh,MLK3,0%
same,%Inh,MRCKA,21%
same,%Inh,MRCKB,3%
same,%Inh,MST1R,50%
O=C(Nc1n[nH]c2cc(-c3cccc(F)c3)ccc12)C1CC1 [SB-735464],%Inh,MEK1,8%
same,%Inh,MEK2,10%
same,%Inh,MEK3,8%
same,%Inh,MEK4,4%
same,%Inh,MEK5,31%
same,%Inh,MEK6,0%
same,%Inh,MELK,0%
same,%Inh,MERTK,23%
same,%Inh,MET,0%
same,%Inh,MINK,61%
same,%Inh,MKK7,19%
same,%Inh,MKNK1,0%
same,%Inh,MKNK2,29%
same,%Inh,MLCK,35%
same,%Inh,MLK1,0%
same,%Inh,MLK2,0%
same,%Inh,MLK3,4%
same,%Inh,MRCKA,4%
same,%Inh,MRCKB,0%
same,%Inh,MST1R,15%
COC(=O)Nc1nc2cc(Oc3ccc(NC(=O)Nc4cc(F)ccc4F)cc3)ccc2[nH]1.Cl [GW701424],%Inh,MEK1,0%
same,%Inh,MEK2,0%
same,%Inh,MEK3,0%
same,%Inh,MEK4,15%
same,%Inh,MEK5,12%
same,%Inh,MEK6,0%
same,%Inh,MELK,10%
same,%Inh,MERTK,90.8%
same,%Inh,MET,40%
same,%Inh,MINK,5%
same,%Inh,MKK7,0%
same,%Inh,MKNK1,23%
same,%Inh,MKNK2,12%
same,%Inh,MLCK,0%
same,%Inh,MLK1,0%
same,%Inh,MLK2,0%
same,%Inh,MLK3,0%
same,%Inh,MRCKA,16%
same,%Inh,MRCKB,0%
same,%Inh,MST1R,29%
COc1cc2ncn(-c3cc(OCc4sccc4Cl)c(C(N)=O)s3)c2cc1OC [GSK448459],%Inh,MEK1,0%
same,%Inh,MEK2,0%
same,%Inh,MEK3,0%
same,%Inh,MEK4,15%
same,%Inh,MEK5,99.8%
same,%Inh,MEK6,0%
same,%Inh,MELK,0%
same,%Inh,MERTK,23%
same,%Inh,MET,8%
same,%Inh,MINK,50%
same,%Inh,MKK7,0%
same,%Inh,MKNK1,0%
same,%Inh,MKNK2,0%
same,%Inh,MLCK,10%
same,%Inh,MLK1,0%
same,%Inh,MLK2,0%
same,%Inh,MLK3,0%
same,%Inh,MRCKA,4%
same,%Inh,MRCKB,0%
same,%Inh,MST1R,38%
